The list is not random: actives were taken first. Their share in the collection is about 7.4%.
ELG1 genotoxic – qHTS screen for small molecules that induce genotoxicity in human embryonic kidney (HEK293T) cells expressing luciferase-tagged ELG1; Potency, µM (series often up to 46 µM), most hits filed as activators; HEK293T ELG1-luciferase reporter, luminescence, 16 h; AID 504466, 2011; 330,000 compounds, 1.3% hits; note: nearly all actives have a fitted effect of over 60% in size
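HEK293T cells expressing luciferase-tagged ELG1 were treated with compound or DMSO for 16 hr at 37°C. Luciferase activity was then read after 30 min with ONE-Glo at room temperature; rising signal flags genetic stress.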
FLuc modulator – qHTS profiling assay for firefly luciferase inhibitor/activator using purifed enzyme and Km concentrations of substrates (counterscreen for miR-21 project). Potency, µM (highest dose often 57.5 µM), actives largely listed as inhibitors. 360,000 compounds, 6.9% hits. Luciferin 4-monooxygenase (Photinus pyralis), P08659. purified FLuc, Km substrates, luminescence inhibition; note: nearly all actives have a fitted effect of over 55% in size
Target sequence (P08659 whole entry, looked up): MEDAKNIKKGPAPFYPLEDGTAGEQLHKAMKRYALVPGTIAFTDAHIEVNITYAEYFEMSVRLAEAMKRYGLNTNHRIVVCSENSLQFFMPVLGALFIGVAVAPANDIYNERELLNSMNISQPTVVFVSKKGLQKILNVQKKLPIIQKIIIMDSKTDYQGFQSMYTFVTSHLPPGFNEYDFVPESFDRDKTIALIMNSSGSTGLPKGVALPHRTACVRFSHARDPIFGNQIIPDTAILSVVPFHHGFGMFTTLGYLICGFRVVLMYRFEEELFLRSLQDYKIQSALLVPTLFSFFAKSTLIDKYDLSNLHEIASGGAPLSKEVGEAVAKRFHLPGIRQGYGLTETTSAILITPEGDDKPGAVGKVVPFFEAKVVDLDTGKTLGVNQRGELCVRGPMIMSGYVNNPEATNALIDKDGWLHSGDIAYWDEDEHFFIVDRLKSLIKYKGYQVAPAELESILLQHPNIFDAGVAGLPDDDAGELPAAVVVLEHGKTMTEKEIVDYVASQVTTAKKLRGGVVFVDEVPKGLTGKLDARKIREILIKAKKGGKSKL
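Purified P. pyralis luciferase (10nM final) with 10uM D-luciferin and 10uM ATP (Km levels) in 50mM Tris acetate pH 7.5, 10mM Mg acetate, 0.01% Tween-20, 0.05% BSA; qHTS 6-point titration, ~60 µM downward; luminescence read.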
SMN2 splice up – qHTS Assay for Enhancers of SMN2 Splice Variant Expression; HEK293 SMN2-luciferase splicing reporter, luminescence, 30-36 h; Potency, µM (top dose mostly 46.1 µM), most hits filed as activators; 210,000 compounds, 2.8% hits; AID 1458, 2008; note: nearly all actives have a fitted effect of over 55% in size
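HEK293 cells carry an SMN2 minigene-luciferase reporter in which exon 7 inclusion puts luciferase in frame. Cells were seeded at 2000 cells/well, attached for 10-12 hours, then exposed to compounds for 30-36 hours at 37C before ONE-Glo luminescence.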
NPC1 prom act – qHTS Assay for NPC1 Promoter Activators; Huh7 NPC1 promoter luciferase reporter, 24 h; Potency, µM (titrated, usually from 9.22 µM), most hits filed as activators; 320,000 compounds, 2.4% hits; note: nearly all actives have a fitted effect of over 60% in size
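NPC1 promoter–luciferase Huh7 cells; 24 h compound; luminescence.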
Rab9 prom act – qHTS Assay for Rab9 Promoter Activators; AID 485297, 2010; Huh7 Rab9 promoter-luciferase reporter, luminescence, 24 h; 320,000 compounds, 2.8% hits; Potency, µM (top dose mostly 9.22 µM), hits mostly activators; note: nearly all actives have a fitted effect of over 60% in size
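Measured in stably transfected Huh7 cells bearing a Rab9 promoter–luciferase construct: 24 h compound treatment at 37 °C, followed by luminescence detection.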
A number is an active result; i = inactive; ? = inconclusive; nt = no result given; [ ] = dose if it differs, or a comment. Calls come from the whole dose curve; as a rule, active = well fitted curve in the direction sought with a large enough effect; inconclusive = small, poorly fitted or top-dose-only effect, or another doubt; inactive = no such curve, though single readings can be large; an effect the other way counts as inactive or inconclusive.

SMILES	ELG1 genotoxic	FLuc modulator	SMN2 splice up	NPC1 prom act	Rab9 prom act
COc1ccc(N=Cc2c(O)n(Cc3ccccc3)c(=S)[nH]c2=O)c(OC)c1	?	1.2µM	nt	?	?
C[N+](=O)[O-]	nt	nt	i	nt	nt
Nc1nnnn1CCO	nt	nt	i[9.22 µM]	nt	nt
COc1cccc(N2CCN(c3c4c(nc5nncn35)CCC4)CC2)c1	nt	i	i	nt	nt
Cn1c(=O)c2[nH]cnc2n(C)c1=O.[CH2-][C@H](Cc1cccc2cc(C(=O)O)c(=O)oc12)OC.[Hg].[OH-]	nt	nt	i[9.22 µM]	nt	nt
CC1=NN(c2ccccc2)C(=O)C1/C=C1\C(=O)NC(=O)N(c2ccc(C)c(C)c2)C1=O (centres undefined)	i	15.1µM	i	i	i
Nc1ccccc1C(=O)OCCOc1ccccc1	0.92µM	0.6µM	7.9µM	0.35µM	0.4µM
O=C(Nc1ccc2c(c1)OCCO2)c1cccn(Cc2ccccc2)c1=O	nt	11µM	nt	nt	nt
O=S(=O)(Nc1nccs1)c1ccc([As](=O)(O)O)cc1	nt	nt	i[9.22 µM]	nt	nt
CN(C)c1ccc(N)cc1	nt	nt	i	nt	nt
O=C(O)Cn1cc(/C=C2\C(=O)NC(=O)N(Cc3ccco3)C2=O)c2ccccc21	i	16.9µM	i	i	i
CCOC(=O)c1sc(=NC(=O)c2ccc(C)c(C)c2)n(C)c1C	12µM	?	i	3.2µM	2µM
C[C@@H]1O[C@H](OC2[C@@H](O)[C@H](O)C(O)[C@H](O)[C@H]2O)[C@@H](N)C[C@@H]1N=C(N)C(=O)O (some centres undefined)	nt	nt	i[9.22 µM]	nt	nt
Nc1nc2c(ncn2[C@@H]2O[C@H](CO)[C@@H](O)[C@@H]2O)c(=[SH+])[nH]1.O=[N+]([O-])c1ccc(O)[c]([Hg])c1	nt	nt	i[9.22 µM]	nt	nt
Cc1cc(C=O)c(C)n1C1CCCCC1	i	i	i	i	i
CC[C@]1(O)CC(O[C@@H]2CC(N(C)C)C(O)C(C)O2)c2c(cc3c(c2O)C(=O)c2c(O)cccc2C3=O)C1C(=O)OC (some centres undefined)	nt	nt	0.794µM	nt	nt
Cc1ccc(-c2nn(Cc3ccccc3)cc2C=O)cc1C	i	26.9µM	i	i	i
COc1cc(/C=C/c2nc3ccccc3c(=O)n2-c2ccccc2O)ccc1O	i	17µM	nt	i	i
CCN(CC)C(=O)c1ccc(NC(=O)Nc2ccccc2F)cc1	?	1.51µM	2.82µM	0.316µM	?
C=CCOC(=O)c1ccccc1N	i	i	i	i	i
Cc1cc(/C=C2\C(=O)NC(=O)N(C)C2=O)c(C)n1-c1ccc2c(c1)OCO2	i	1.3µM	i	i	i
Cc1cc(C=C2C(=O)NC(=S)NC2=O)c(C)n1-c1ccc2c(c1)OCO2	i	3.4µM	i	i	i
CC[C@@]1(O)CC(O)c2c(cc3c(c2O)C(=O)c2c(O)ccc(O)c2C3=O)C1C(=O)OC (some centres undefined)	nt	nt	i	nt	nt
CCN1C(=O)C(=Cc2cc(C)n(C3CC3)c2C)C(=O)N(CC)C1=S	i	i	i	i	i
COc1ccc(-c2cc(=O)c3cc(OCC(=O)OC(C)C)ccc3o2)cc1	nt	1.9µM	i	nt	nt
SMILES	ELG1 genotoxic	FLuc modulator	SMN2 splice up	NPC1 prom act	Rab9 prom act
COc1ccc(-c2cc(=NCCCCCC(=O)O)c3cc(C)ccc3o2)cc1	?	i	i	i	i
C=CCn1c(O)c(C(CC)=Nc2cc(OC)ccc2OC)c(=O)[nH]c1=O	23.1µM	i	?	i	i
Cc1nn(Cc2ccccc2Cl)c(Cl)c1C(=O)OCC(=O)NC(=O)NC1CCCCC1	i	i	i	i	i
O=C(c1cc(-c2ccccc2)nc2ccccc12)N1CCC2(CC1)OCCO2	i	?	i	i	i
CCC(=Nc1cc(OC)ccc1OC)c1c(O)[nH]c(=O)[nH]c1=O	i	i	i	i	i
Cc1cc(C=C2C(=O)NC(=O)NC2=O)c(C)n1-c1ccc2c(c1)OCO2	i	2.7µM	i	i	i
COc1ccc(-c2cc(=NCC(=O)O)c3ccccc3o2)cc1	?	i	nt	i	i[1.84 µM]
CCN(CC)C(=O)c1ccc(NC(=O)CCCSc2ccccc2)cc1	i	i	i	i	i
CCC12CCN(CCc3ccc([N+](=O)[O-])cc3)CC1Oc1c(O)cccc12 (centres undefined)	nt	i	nt	nt	nt
O=C(Nc1ccc2c(c1)OCO2)c1cccn(Cc2cccc([N+](=O)[O-])c2)c1=O	nt	i	nt	nt	nt
CC1=NN(c2ccccc2)C(=O)C1/C=C1/C(=O)NC(=O)N(c2cc(C)cc(C)c2)C1=O (centres undefined)	i	16.9µM	i	i	i
CC1=NN(c2ccccc2)C(=O)C1/C=C1/C(=O)NC(=O)N(c2cccc(C)c2)C1=O (centres undefined)	i	13.5µM	i	i	i
CC(=O)O[C@@H]1C[C@@]2(C)C(c3ccoc3)C[C@H]3O[C@]32[C@]2(C)C(=O)C(O)=C3C(C)(C)C(=O)C=C[C@]3(C)C12 (some centres undefined)	nt	nt	i	nt	nt
O=c1[nH]c(=S)[nH]c(O)c1N=Nc1ccc2c(c1)OCCO2	?	0.85µM	nt	?	2.5µM
CO[C@H]1[C@H](O)[C@H](O[C@@H]2[C@H](Oc3cccc4c(O)c5c(=O)oc6ccc(C)c7c(=O)oc(c34)c5c67)O[C@@H](C)[C@H](O)[C@H]2O)O[C@@H](C)[C@@H]1O	nt	nt	i[9.22 µM]	nt	nt
Cc1cc(/C=C2\C(=O)NC(=S)N(C)C2=O)c(C)n1C1CCCCC1	?	0.477µM	i	i	i
Cc1ccc(Cn2cc(C=O)c(-c3ccc(F)cc3)n2)cc1	i	?	nt	i	i
Cc1cc(NC(=O)c2cccn(Cc3cccc(Cl)c3)c2=O)no1	nt	i	nt	nt	nt
CCOc1ccc(N2C(=O)/C(=C/c3ccco3)C(=O)NC2=S)cc1	i	?	nt	i	i
CCOc1ccc(NC(=O)c2cccn(Cc3cccc(Cl)c3)c2=O)cc1	nt	17µM	nt	nt	nt
O=C(c1ccccc1)N1CCC2(CC1)OCCO2	i	i	nt	i	i
O=c1[nH]c(=S)[nH]c(O)c1N=Nc1ccc2c(c1)OCO2	?	4.8µM	i	?	2.8µM
CC[C@@H](CO)NC(=O)[C@H]1C=C2c3cccc4c3c(cn4C)C[C@H]2N(C)C1	nt	nt	i	nt	nt
O=c1[nH]c(=S)[nH]c(O)c1N=Nc1ccc(S(=O)(=O)N2CCOCC2)cc1	i	i	nt	i	i
N#CC(C(=O)C12CC3CC(CC(C3)C1)C2)c1nc2ccccc2[nH]1 (centres undefined)	i	11µM	i	i	i
SMILES	ELG1 genotoxic	FLuc modulator	SMN2 splice up	NPC1 prom act	Rab9 prom act
CC(C)(C)C(=O)CP(=O)(O)O	nt	nt	i[9.22 µM]	nt	nt
c1ccc(CN2CCc3nc4ccccc4cc3C2)cc1	?	12µM	nt	?	?
COc1ccccc1N=Nc1ccc(N)c(C)c1	?	15µM	nt	i	i[1.84 µM]
COC(=O)[C@@H]1C[C@H]1[C@@H](NP(=O)(c1ccccc1)c1ccccc1)c1ccccc1	18µM	i	10µM	i	i
Cc1cc(/C=C2\C(=O)NC(=O)N(c3ccccc3)C2=O)c(C)n1-c1ccc(C(=O)O)c(Cl)c1	i	i	nt	i	i
Cc1nn(CC(C)C)c(Cl)c1C(=O)NC1CCC(C)CC1 (centres undefined)	9.2µM	8.5µM	nt	2.2µM	4µM
CC(C)c1nccn1Cc1ccc(Cl)cc1Cl	nt	nt	i[9.22 µM]	nt	nt
CSSC	nt	nt	i	nt	nt
COc1ccc(OCCOc2cccc(C=C3C(=O)NC(=O)NC3=O)c2)cc1	i	8.5µM	nt	0.32µM	0.11µM
CNC(=O)Oc1ccc(-c2cn3cc(Cl)ccc3n2)cc1	?	1.1µM	5µM	0.89µM	0.63µM
